The campaign covered roughly 5,500 compounds. About 2,000 (36%) were called active. Not shown: some 18% with an inconclusive outcome. No stated cut-off is given here; in the data, active means normalized growth mostly below about 0.91 (no sharp cut-off); inconclusive means no clear call, values can overlap the other calls; inactive means mostly above about 0.92. The list shows a part of the results.
Assay: chemical genetic growth profiling, strain panel (AID 1159580);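 further: tested at 20 µM; growth read once vehicle control cultures reached saturation at 30 °C; 1 = growth at the plate median or of vehicle wells; lower values mean less growth of the strain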
Settings: growth OD

Measured: normalized growth

CCCCCC(=O)O[C@]1(C(C)=O)CCC2C3CCC4=CC(=O)CC[C@]4(C)C3CC[C@@]21C (some centres undefined)
inactive: S. cerevisiae deletion strains, locus YJR066W, strain TOR1, hits give low values 0.939 | S. cerevisiae deletion strains, locus YKL009W, strain mrt4, hits give low values 1.01 | S. cerevisiae deletion strains, locus YKL068W, hits give low values 1 | S. cerevisiae deletion strains, locus YKL085W, strain MDH1 (second series), hits give low values 1.01 | S. cerevisiae deletion strains, locus YKL085W, strain MDH1, hits give low values 1.01 | S. cerevisiae deletion strains, locus YKL160W, strain elf1, hits give low values 0.998 | S. cerevisiae deletion strains, locus YKL190W, strain CNB1, hits give low values 1.01 | S. cerevisiae deletion strains, locus YKR001C, strain vps1, hits give low values 1.01 | S. cerevisiae deletion strains, locus YKR026C, strain gcn3, hits give low values 1 | S. cerevisiae deletion strains, locus YKR091W, strain srl3, hits give low values 0.99 | S. cerevisiae deletion strains, locus YLL001W, strain dnm1, hits give low values 1 | S. cerevisiae deletion strains, locus YLL026W, hits give low values 1.01 | S. cerevisiae deletion strains, locus YLL041C, strain sdh2, hits give low values 0.99 | S. cerevisiae deletion strains, locus YLR027C, strain aat2, hits give low values 1 | S. cerevisiae deletion strains, locus YLR039C, strain RIC1, hits give low values 1.02 | S. cerevisiae deletion strains, locus YLR058C, strain SHM2, hits give low values 1.02 | S. cerevisiae deletion strains, locus YLR102C, strain apc9, hits give low values 1.01 | S. cerevisiae deletion strains, locus YLR113W, strain HOG1, hits give low values 0.988 | S. cerevisiae deletion strains, locus YLR221C, strain rsa3, hits give low values 0.999 | S. cerevisiae deletion strains, locus YLR258W, strain gsy2, hits give low values 1 | S. cerevisiae deletion strains, locus YLR262C, strain YPT6 (second series), hits give low values 1.02 | S. cerevisiae deletion strains, locus YLR262C, strain YPT6, hits give low values 1.09 | S. cerevisiae deletion strains, locus YLR268W, strain sec22, hits give low values 1.02 | S. cerevisiae deletion strains, locus YLR320W, strain mms22, hits give low values 1.01 | S. cerevisiae deletion strains, locus YLR330W, strain CHS5, hits give low values 1.01 | S. cerevisiae deletion strains, locus YLR342W, strain FKS1 (second series), hits give low values 0.997 | S. cerevisiae deletion strains, locus YLR342W, strain FKS1, hits give low values 0.996 | S. cerevisiae deletion strains, locus YLR357W, strain rsc2, hits give low values 1.01 | S. cerevisiae deletion strains, locus YLR370C, strain arc18, hits give low values 0.998 | S. cerevisiae deletion strains, locus YLR371W, strain rom2, hits give low values 1.01 | S. cerevisiae deletion strains, locus YLR384C, strain iki3, hits give low values 0.996 | S. cerevisiae deletion strains, locus YLR418C, strain cdc73, hits give low values 1.01 | S. cerevisiae deletion strains, locus YML016C, strain PPZ1, hits give low values 1 | S. cerevisiae deletion strains, locus YML032C, strain rad52, hits give low values 1.01 | S. cerevisiae deletion strains, locus YML120C, strain ndi1, hits give low values 1 | S. cerevisiae deletion strains, locus YML124C, strain tub3, hits give low values 1 | S. cerevisiae deletion strains, locus YMR058W, strain fet3, hits give low values 1.01 | S. cerevisiae deletion strains, locus YMR078C, strain ctf18, hits give low values 1.01 | S. cerevisiae deletion strains, locus YMR125W, strain sto1, hits give low values 1.01 | S. cerevisiae deletion strains, locus YMR129W, hits give low values 1 | S. cerevisiae deletion strains, locus YMR205C, strain PFK2, hits give low values 0.973 | S. cerevisiae deletion strains, locus YMR223W, strain ubp8, hits give low values 1.01 | S. cerevisiae deletion strains, locus YMR231W, strain pep5, hits give low values 1 | S. cerevisiae deletion strains, locus YMR307W, strain GAS1, hits give low values 1.1 | S. cerevisiae deletion strains, locus YNL067W, strain RPL9B, hits give low values 0.998 | S. cerevisiae deletion strains, locus YNL071W, strain lat1, hits give low values 1 | S. cerevisiae deletion strains, locus YNL128W, strain TEP1, hits give low values 1.02 | S. cerevisiae deletion strains, locus YNL183C, strain NPR1, hits give low values 0.965 | S. cerevisiae deletion strains, locus YNL209W, strain ssb2, hits give low values 1 | S. cerevisiae deletion strains, locus YNL233W, strain BNI4, hits give low values 1.03 | S. cerevisiae deletion strains, locus YNL248C, strain rpa49, hits give low values 1 | S. cerevisiae deletion strains, locus YNL250W, strain rad50, hits give low values 1.01 | S. cerevisiae deletion strains, locus YNL271C, strain bni1, hits give low values 1.02 | S. cerevisiae deletion strains, locus YNL298W, strain CLA4, hits give low values 1.02 | S. cerevisiae deletion strains, locus YNL307C, strain MCK1, hits give low values 1.01 | S. cerevisiae deletion strains, locus YNL322C, strain KRE1 (second series), hits give low values 0.999 | S. cerevisiae deletion strains, locus YNL322C, strain KRE1, hits give low values 1.01 | S. cerevisiae deletion strains, locus YNR049C, strain mso1, hits give low values 1 | S. cerevisiae deletion strains, locus YNR052C, strain pop2, hits give low values 1.02 | S. cerevisiae deletion strains, locus YOL012C, strain htz1 1.02 | S. cerevisiae deletion strains, locus YOL147C, strain pex11, hits give low values 1 | S. cerevisiae deletion strains, locus YOR001W, strain rrp6, hits give low values 1.01 | S. cerevisiae deletion strains, locus YOR061W, strain CKA2, hits give low values 1 | S. cerevisiae deletion strains, locus YOR069W, strain VPS5, hits give low values 1.01 | S. cerevisiae deletion strains, locus YOR070C, strain gyp1, hits give low values 1 | S. cerevisiae deletion strains, locus YOR080W, strain dia2, hits give low values 1 | S. cerevisiae deletion strains, locus YOR083W, strain WHI5, hits give low values 0.997 | S. cerevisiae deletion strains, locus YOR106W, strain vam3, hits give low values 1.01 | S. cerevisiae deletion strains, locus YOR136W, strain idh2, hits give low values 1.02 | S. cerevisiae deletion strains, locus YOR144C, strain elg1, hits give low values 1.01 | S. cerevisiae deletion strains, locus YOR184W, strain ser1, hits give low values 0.969 | S. cerevisiae deletion strains, locus YOR231W, strain MKK1, hits give low values 0.976 | S. cerevisiae deletion strains, locus YOR265W, strain rbl2, hits give low values 0.998 | S. cerevisiae deletion strains, locus YOR270C, strain vph1, hits give low values 1.04 | S. cerevisiae deletion strains, locus YOR290C, strain snf2, hits give low values 0.959 | S. cerevisiae deletion strains, locus YOR316C, strain cot1, hits give low values 1.01 | S. cerevisiae deletion strains, locus YPL051W, strain arl3, hits give low values 1.01 | S. cerevisiae deletion strains, locus YPL055C, strain LGE1, hits give low values 1.01 | S. cerevisiae deletion strains, locus YPL078C, strain atp4, hits give low values 1.01 | S. cerevisiae deletion strains, locus YPL106C, strain sse1, hits give low values 0.986 | S. cerevisiae deletion strains, locus YPL240C, strain hsp82, hits give low values 0.991 | S. cerevisiae deletion strains, locus YPL241C, strain CIN2, hits give low values 1 | S. cerevisiae deletion strains, locus YPL256C, strain CLN2, hits give low values 0.958 | S. cerevisiae deletion strains, locus YPR119W, strain clb2, hits give low values 1.01 | S. cerevisiae deletion strains, locus YPR141C, strain kar3, hits give low values 1.01 | S. cerevisiae deletion strains, locus YPR163C, strain tif3, hits give low values 1.01 | S. cerevisiae deletion strains, locus YPR167C, strain met16, hits give low values 1.01 | S. cerevisiae deletion strains, strain wtn01, hits give low values 1.01 | S. cerevisiae strains, strain wild type, hits give low values 1.01

From PubChem BioAssay AID1159580 (chemical genetic matrix, 2015)
